In assay [1] the target is Protein kinase C gamma type (Homo sapiens) (UniProt P05129). The conditions noted are these: at 1 µM.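 Further: each value is an averaged percent inhibition of the enzyme.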
The target of assay [2] is T1, Protein kinase C iota type (Homo sapiens) (UniProt P41743).
T1 sequence (whole entry): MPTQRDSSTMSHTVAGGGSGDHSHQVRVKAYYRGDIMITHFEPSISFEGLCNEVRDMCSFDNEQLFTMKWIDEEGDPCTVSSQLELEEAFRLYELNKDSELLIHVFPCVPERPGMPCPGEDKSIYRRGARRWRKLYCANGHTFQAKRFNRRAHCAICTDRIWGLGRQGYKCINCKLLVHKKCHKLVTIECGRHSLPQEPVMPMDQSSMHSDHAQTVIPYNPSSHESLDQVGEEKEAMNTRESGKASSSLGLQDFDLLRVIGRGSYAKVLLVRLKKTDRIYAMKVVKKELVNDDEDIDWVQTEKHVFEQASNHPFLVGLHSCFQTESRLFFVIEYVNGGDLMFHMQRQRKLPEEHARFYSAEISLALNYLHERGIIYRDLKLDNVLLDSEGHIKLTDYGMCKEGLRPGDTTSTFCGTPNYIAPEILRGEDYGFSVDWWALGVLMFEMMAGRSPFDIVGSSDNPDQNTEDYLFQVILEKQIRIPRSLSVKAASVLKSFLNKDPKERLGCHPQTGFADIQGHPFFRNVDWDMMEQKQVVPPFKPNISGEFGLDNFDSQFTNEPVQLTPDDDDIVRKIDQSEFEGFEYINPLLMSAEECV
The conditions noted are these: at 0.1 µM.

The target in assay [3] is T1, Protein kinase C iota type (Homo sapiens). The conditions noted are these: at 1 µM.
Assay [4] has as its target Protein kinase C theta type (Homo sapiens) (UniProt Q04759). The settings on record: at 0.1 µM.
The target is the same in assay [5]. The conditions noted are these: at 1 µM.
The target in assay [6] is Protein kinase C beta type (Homo sapiens) (UniProt P05771). The settings on record: at 0.1 µM.
Sequence of Protein kinase C beta type (Homo sapiens) (P05771 2-671 limits assumed): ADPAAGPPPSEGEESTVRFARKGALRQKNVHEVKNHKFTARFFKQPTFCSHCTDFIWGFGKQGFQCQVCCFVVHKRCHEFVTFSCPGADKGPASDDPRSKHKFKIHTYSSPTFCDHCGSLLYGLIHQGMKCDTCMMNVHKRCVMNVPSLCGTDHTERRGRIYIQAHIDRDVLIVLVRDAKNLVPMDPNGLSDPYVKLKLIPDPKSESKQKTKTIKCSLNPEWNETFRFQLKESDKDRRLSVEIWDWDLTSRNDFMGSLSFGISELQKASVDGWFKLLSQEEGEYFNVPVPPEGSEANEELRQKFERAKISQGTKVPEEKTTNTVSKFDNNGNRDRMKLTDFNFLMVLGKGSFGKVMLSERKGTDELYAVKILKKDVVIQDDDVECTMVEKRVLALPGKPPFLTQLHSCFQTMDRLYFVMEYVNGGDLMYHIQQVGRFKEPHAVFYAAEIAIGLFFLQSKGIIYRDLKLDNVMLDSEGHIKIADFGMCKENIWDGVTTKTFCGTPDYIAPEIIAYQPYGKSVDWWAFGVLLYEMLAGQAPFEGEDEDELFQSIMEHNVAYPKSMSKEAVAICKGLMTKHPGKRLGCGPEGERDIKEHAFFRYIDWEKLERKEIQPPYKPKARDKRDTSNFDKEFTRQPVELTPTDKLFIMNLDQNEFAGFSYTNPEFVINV
The target is the same in assay [7]. The conditions noted are these: at 1 µM.
Assay [8] concerns the target T2, Serine/threonine-protein kinase D1 (Homo sapiens) (UniProt Q15139).
T2 sequence (whole entry): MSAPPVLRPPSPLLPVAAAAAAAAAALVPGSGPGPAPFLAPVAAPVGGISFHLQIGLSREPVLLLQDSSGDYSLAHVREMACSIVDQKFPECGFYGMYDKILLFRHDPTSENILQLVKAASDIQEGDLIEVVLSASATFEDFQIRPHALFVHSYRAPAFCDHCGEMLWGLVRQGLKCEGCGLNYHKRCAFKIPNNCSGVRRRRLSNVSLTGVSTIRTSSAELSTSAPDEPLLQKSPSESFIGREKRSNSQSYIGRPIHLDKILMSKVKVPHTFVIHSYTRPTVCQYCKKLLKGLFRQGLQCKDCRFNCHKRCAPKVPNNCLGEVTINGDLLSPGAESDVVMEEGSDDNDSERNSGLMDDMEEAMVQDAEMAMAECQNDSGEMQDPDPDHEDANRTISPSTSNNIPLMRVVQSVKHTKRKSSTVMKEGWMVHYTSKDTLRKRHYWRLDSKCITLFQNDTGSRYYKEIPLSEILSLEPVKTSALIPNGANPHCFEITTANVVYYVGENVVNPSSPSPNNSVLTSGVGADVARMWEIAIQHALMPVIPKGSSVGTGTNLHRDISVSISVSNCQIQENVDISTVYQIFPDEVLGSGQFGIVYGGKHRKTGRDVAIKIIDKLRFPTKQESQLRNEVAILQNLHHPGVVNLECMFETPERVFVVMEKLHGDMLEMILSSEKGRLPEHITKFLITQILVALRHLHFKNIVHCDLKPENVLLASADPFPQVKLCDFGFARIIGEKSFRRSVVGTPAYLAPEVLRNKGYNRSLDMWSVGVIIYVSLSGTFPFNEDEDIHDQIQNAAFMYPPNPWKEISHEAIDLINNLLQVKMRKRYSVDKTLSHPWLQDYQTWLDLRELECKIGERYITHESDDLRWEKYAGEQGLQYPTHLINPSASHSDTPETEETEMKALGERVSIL
The conditions noted are these: at 0.1 µM.

The target in assay [9] is T2, Serine/threonine-protein kinase D1 (Homo sapiens). The conditions noted are these: at 1 µM.
For assay [10], the target named is T3, Serine/threonine-protein kinase D2 (Homo sapiens) (UniProt Q9BZL6).
T3 sequence (whole entry): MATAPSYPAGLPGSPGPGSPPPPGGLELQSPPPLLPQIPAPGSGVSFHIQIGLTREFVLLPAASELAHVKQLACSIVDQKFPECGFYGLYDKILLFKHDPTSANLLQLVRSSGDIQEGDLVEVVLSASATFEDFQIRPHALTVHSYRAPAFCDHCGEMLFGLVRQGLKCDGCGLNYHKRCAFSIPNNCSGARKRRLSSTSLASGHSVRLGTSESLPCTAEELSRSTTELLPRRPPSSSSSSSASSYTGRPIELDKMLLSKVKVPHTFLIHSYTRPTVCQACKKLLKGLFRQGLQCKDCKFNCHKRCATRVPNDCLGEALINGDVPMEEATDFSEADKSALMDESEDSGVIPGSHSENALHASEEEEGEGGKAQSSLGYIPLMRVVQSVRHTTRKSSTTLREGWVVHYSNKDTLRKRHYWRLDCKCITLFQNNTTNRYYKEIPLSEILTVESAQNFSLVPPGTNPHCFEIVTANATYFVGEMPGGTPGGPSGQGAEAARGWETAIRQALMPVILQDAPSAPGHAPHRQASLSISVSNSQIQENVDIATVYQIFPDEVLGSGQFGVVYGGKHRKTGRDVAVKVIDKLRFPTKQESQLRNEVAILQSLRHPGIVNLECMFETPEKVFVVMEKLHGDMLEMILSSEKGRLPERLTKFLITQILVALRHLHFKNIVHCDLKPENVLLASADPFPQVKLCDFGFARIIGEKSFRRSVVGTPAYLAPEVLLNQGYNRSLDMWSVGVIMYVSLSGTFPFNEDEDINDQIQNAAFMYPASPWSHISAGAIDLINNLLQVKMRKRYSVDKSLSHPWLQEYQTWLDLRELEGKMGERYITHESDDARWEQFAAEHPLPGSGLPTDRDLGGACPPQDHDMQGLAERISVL
The conditions noted are these: at 0.1 µM.

Assay [11] concerns the target T3, Serine/threonine-protein kinase D2 (Homo sapiens). The conditions noted are these: at 1 µM.
For assay [12], the target named is T4, Serine/threonine-protein kinase D3 (Homo sapiens) (UniProt O94806).
T4 sequence (whole entry): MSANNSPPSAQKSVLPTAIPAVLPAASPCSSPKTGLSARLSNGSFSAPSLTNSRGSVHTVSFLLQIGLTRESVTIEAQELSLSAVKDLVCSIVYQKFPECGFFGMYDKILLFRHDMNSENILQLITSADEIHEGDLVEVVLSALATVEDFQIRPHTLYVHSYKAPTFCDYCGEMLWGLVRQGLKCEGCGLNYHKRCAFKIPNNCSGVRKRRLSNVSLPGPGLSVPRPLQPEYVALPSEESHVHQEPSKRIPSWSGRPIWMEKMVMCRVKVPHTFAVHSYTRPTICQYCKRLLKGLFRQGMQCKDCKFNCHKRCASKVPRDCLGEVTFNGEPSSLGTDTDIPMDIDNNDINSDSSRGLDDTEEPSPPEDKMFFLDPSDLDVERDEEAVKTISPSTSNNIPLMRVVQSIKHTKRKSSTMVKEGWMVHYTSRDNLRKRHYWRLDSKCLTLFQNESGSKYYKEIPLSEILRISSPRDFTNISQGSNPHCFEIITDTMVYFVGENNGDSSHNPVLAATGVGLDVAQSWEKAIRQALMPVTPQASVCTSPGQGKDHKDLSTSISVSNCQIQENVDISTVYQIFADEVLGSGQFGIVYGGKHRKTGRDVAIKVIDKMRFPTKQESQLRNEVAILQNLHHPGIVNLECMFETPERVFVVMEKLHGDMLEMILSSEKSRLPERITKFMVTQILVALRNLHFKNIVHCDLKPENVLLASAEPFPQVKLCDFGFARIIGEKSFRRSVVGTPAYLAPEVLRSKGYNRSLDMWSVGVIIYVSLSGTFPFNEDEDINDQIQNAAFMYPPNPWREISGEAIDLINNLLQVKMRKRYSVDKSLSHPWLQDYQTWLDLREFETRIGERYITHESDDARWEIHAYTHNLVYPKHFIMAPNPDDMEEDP
The conditions noted are these: at 0.1 µM.

The target in assay [13] is T4, Serine/threonine-protein kinase D3 (Homo sapiens). The settings on record: at 1 µM.
Assay [14] deals with T5, cGMP-dependent protein kinase 1 (Homo sapiens) (UniProt Q13976).
T5 sequence (whole entry): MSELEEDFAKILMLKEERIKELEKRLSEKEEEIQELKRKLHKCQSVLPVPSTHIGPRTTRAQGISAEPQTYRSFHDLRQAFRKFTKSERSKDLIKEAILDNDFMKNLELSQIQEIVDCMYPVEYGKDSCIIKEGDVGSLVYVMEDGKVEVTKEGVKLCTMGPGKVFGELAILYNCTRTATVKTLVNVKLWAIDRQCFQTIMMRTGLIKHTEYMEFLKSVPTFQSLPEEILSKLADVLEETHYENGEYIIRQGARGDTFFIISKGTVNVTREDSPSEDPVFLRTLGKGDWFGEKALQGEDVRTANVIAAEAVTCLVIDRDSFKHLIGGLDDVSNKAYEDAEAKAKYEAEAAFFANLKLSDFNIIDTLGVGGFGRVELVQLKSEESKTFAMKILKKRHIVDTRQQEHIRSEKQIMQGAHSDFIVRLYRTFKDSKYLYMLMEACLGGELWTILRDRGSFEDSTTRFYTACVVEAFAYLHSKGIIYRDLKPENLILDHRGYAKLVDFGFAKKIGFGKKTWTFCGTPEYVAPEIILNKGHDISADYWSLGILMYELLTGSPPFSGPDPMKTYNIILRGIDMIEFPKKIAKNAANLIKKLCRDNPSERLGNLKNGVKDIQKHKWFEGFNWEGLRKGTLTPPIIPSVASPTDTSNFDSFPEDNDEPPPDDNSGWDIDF
The conditions noted are these: at 0.1 µM.

Assay [15] has as its target T5, cGMP-dependent protein kinase 1 (Homo sapiens). The settings on record: at 1 µM.
In assay [16] the target is T6, cGMP-dependent protein kinase 2 (Homo sapiens) (UniProt Q13237).
T6 sequence (whole entry): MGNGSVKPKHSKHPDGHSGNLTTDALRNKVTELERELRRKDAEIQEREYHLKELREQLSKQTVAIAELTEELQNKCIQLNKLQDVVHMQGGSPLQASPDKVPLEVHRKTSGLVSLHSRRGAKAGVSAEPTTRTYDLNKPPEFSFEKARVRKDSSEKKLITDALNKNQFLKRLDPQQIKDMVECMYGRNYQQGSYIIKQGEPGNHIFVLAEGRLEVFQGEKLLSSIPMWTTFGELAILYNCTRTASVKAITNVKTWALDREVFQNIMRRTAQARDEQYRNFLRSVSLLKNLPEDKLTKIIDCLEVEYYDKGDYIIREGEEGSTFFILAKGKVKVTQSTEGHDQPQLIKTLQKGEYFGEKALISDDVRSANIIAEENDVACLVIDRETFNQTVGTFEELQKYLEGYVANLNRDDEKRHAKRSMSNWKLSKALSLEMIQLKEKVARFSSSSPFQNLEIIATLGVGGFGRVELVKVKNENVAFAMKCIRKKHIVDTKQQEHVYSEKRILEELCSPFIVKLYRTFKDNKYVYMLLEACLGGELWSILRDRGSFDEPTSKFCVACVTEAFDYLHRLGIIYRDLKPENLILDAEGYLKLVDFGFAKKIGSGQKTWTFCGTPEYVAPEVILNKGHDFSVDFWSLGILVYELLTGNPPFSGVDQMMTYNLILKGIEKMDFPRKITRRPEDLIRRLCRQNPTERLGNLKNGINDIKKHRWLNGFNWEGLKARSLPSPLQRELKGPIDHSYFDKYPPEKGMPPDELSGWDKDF
The settings on record: at 0.1 µM.

The target of assay [17] is T6, cGMP-dependent protein kinase 2 (Homo sapiens). The conditions noted are these: at 1 µM.
Assay [18] addresses T7, cAMP-dependent protein kinase catalytic subunit PRKX (Homo sapiens) (UniProt P51817).
T7 sequence (whole entry): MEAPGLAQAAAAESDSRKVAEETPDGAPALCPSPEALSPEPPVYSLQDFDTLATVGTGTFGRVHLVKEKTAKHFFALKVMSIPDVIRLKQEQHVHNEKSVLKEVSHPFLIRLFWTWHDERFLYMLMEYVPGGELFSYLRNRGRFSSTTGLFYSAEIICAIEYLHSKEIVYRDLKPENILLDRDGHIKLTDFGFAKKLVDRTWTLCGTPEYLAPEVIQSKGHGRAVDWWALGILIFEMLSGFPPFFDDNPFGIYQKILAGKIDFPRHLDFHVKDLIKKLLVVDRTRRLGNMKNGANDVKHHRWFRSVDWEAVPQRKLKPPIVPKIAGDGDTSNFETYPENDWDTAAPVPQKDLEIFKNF
The settings on record: at 0.1 µM.

Assay [19] concerns the target T7, cAMP-dependent protein kinase catalytic subunit PRKX (Homo sapiens). The settings on record: at 1 µM.
For assay [20], the target named is Rho-associated protein kinase 1 (Homo sapiens) (UniProt Q13464). The settings on record: at 0.1 µM.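 Further: values are mean percent inhibition of ROCK1.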
Sequence of Rho-associated protein kinase 1 (Homo sapiens) (Q13464 2-1354 limits assumed): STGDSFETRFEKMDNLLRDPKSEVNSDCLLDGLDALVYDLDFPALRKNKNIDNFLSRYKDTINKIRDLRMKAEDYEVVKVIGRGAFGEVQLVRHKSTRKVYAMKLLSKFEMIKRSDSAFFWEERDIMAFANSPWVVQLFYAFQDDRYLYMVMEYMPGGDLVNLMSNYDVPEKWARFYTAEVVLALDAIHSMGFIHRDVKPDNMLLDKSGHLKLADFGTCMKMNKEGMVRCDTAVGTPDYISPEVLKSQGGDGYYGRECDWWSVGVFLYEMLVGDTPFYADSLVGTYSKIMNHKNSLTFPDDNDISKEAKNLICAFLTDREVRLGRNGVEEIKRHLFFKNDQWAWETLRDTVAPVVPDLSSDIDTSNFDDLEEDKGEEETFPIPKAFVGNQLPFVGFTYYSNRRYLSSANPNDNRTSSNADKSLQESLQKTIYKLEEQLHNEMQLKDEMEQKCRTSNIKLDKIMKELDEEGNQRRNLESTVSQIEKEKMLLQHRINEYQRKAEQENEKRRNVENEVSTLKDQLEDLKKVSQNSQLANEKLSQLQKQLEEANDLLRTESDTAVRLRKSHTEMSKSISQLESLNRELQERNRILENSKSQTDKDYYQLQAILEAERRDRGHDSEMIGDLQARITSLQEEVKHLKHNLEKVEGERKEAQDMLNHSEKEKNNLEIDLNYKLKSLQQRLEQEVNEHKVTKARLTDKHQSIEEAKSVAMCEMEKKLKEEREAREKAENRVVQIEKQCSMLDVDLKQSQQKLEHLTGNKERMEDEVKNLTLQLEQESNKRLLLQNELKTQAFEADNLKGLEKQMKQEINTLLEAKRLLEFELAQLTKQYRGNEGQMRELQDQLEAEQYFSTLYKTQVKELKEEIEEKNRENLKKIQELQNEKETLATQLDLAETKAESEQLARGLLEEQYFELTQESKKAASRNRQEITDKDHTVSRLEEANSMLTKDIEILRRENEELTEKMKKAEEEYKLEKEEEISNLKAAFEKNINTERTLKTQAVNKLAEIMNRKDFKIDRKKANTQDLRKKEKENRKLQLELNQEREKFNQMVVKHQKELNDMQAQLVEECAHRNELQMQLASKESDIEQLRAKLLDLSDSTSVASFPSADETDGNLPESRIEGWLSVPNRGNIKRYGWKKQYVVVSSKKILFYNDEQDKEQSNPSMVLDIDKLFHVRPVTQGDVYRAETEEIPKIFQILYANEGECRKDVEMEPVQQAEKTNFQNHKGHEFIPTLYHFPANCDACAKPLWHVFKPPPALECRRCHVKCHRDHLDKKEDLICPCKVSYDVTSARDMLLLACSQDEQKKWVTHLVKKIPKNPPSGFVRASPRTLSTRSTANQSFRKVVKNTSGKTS

Molecules are shown by their SMILES.

As usually defined, the inhibition is the share of the control response that was lost under treatment. Low readings indicate little suppression, high ones strong suppression.

Sequence of Protein kinase C theta type (Homo sapiens) (Q04759 whole entry, looked up): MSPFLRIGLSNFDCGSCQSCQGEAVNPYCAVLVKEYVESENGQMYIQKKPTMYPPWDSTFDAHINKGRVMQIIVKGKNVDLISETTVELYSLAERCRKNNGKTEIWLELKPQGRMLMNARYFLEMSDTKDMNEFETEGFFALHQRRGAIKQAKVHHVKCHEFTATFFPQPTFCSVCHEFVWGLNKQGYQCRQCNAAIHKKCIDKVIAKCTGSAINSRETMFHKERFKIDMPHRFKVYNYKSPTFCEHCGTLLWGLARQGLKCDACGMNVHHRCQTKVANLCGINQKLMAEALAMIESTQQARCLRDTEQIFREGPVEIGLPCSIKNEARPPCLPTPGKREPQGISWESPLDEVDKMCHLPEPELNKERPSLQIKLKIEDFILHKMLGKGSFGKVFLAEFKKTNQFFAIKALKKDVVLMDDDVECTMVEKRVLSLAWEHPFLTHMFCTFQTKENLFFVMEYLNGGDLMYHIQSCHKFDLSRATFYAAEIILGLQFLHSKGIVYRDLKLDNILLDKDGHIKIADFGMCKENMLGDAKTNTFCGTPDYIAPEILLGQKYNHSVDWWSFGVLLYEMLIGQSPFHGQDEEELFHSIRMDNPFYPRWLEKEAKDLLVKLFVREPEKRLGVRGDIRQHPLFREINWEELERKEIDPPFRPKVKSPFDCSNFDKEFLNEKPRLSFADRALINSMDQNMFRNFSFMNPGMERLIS

Take `COc1cc(/C=N/Nc2ncnc3[nH]ncc23)ccc1O`: the inhibition in [1] turned out to be 8.27%; in [2], 2.83%; in [3], 2.53%; in [4] it was 2.3%; in assay [5], 4.29%; in [6], 0.58%. Further, the inhibition amounted to 4.16% in assay [7]; 2.99% in [8]; 4.19% in [9]; 2.81% in [10]; 3.63% in assay [11]; 2.22% in assay [12]. In addition, the inhibition in [13] stood at 3.16%; in assay [14], 3.83%; in [15], 14.8%; in [16], 13.5%; in assay [17], 55%; in assay [18] it was 1.69%. Besides, the inhibition was 3.71% in assay [19] and 1.5% in assay [20].
Consider `Fc1ccc(-c2nn3ccccc3c2-c2ccncc2)cc1`, for which the inhibition came out at 2.4% in assay [1]; 0.48% in assay [2]; 3.99% in [3]; 0.74% in assay [4]; 2.07% in assay [5]; 1.95% in assay [6]. Also, the inhibition in [7] is 10.9%; in [8], 1.78%; in [9], 6.49%; in assay [10], 1.93%; in assay [11], 5.87%; in assay [12], 3.07%. Moreover, the inhibition in assay [13] came out at 4.89%; in assay [14], 3.89%; in assay [15], 5.24%; in assay [16], 2.4%; in assay [17] it was 3.57%; in [18] it was 1.41%. Further, the inhibition is 3.65% in assay [19] and 5.05% in [20].

These data come from ChEMBL document CHEMBL1961873, “Compounds: GSK PKIS; Assays: Nanosyn kinase panel” (2012).
